High-throughput results as filed in PubChem BioAssay.
Only some compounds are listed: those with a hit (about 2.3% of all), similar ones and a draw of the others.
PLC-gamma1 inh: PLC-gamma1 enzyme inhibitors, primary screen, biochemical, fluorescence, purified enzyme. fluorogenic substrate. inhibition, % at 12.2 µM. 370,000 compounds, 0.84% hits. AID 720700, 2013; in the data active = inhibition above about 9.5%
UHRF1 MBD2 ctr: UHRF1 methylated DNA binding inhibitors, primary screen, counter-screen for MBD2 inhibitor project, biochemical, TR-FRET, human UHRF1, single concentration; 370,000 compounds, 0.75% hits; inhibition, % at 4.4 µM; E3 ubiquitin-protein ligase UHRF1 (Homo sapiens), Q96T88; UHRF1 binding to methylated oligo; in the data active = inhibition above about 21%;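 note: UHRF1 SRA domain binding a hemimethylated CpG hairpin DNA probe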
LEDGF integ inh: blockers of LEDGF/p75-dependent integrase strand transfer – biochemical, TR-FRET, high throughput, primary screen; HIV-1 integrase (with human LEDGF/p75); 370,000 compounds, 0.64% hits; TR-FRET IN-LEDGF/p75 DNA integration, Eu/Cy5; AID 743269, 2014; inhibition, % at 3.7 µM;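 active = inhibition above the screen-wide mean plus 3 SD, cut at about 13% in these data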;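 note: signal is the Cy5 over europium emission ratio at 671 and 618 nm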
PLCb3 inh: human PLC-beta3 inhibitors, primary screen, biochemical, fluorescence | 1-phosphatidylinositol 4,5-bisphosphate phosphodiesterase beta-3 (Homo sapiens), Q01970 | inhibition, % at 12.2 µM | 370,000 compounds, 0.18% hits | Purified PLC-beta3, fluorogenic substrate
MBD2 inh: inhibitors of MBD2 binding to methylated DNA, primary screen, biochemical, TR-FRET, DNA-binding domain, human; inhibition, % at 4.4 µM; 370,000 compounds, 0.31% hits; AID 686964, 2013; MBD2 binding to methylated oligonucleotide; Methyl-CpG-binding domain protein 2 (Homo sapiens), Q9UBB5; in the data active = inhibition above about 13%
Target sequence (Q9UBB5 whole entry, looked up, the tested form may be a part): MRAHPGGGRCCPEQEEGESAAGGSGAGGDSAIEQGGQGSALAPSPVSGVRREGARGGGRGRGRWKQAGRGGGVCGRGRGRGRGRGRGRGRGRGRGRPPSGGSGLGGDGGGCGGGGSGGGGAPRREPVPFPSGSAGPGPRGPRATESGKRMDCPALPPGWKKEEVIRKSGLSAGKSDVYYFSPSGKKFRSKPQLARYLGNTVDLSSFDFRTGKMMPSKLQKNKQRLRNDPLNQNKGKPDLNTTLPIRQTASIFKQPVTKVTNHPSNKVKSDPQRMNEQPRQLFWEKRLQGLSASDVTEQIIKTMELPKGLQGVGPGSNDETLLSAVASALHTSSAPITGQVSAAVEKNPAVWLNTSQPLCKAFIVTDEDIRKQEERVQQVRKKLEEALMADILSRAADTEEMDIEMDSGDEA
PLCg1 ctr: PLC-gamma1 enzyme inhibitors, counter-screen for PLC-beta3 inhibitor project, biochemical, fluorescence. purified PLC-gamma1, fluorogenic substrate. AID 743258, 2014. shares compounds with PLC-gamma1 inh. 3,300 compounds, 3.1% hits. inhibition, % at 12.3 µM; in the data active = inhibition above about 9.5%
PLCbeta3 conf: PLC-beta3 inhibitor confirmation, biochemical, fluorescence, purified enzyme; fluorogenic substrate fluorescence; 3,300 compounds, 1% hits; AID 743261, 2014; shares compounds with PLC-gamma1 inh; inhibition, % at 12.3 µM
Hits are given with their value. Cut-off read from the data, not from the text of the source, unless noted: active = inhibition above about 11%; inactive = the rest.

How did O=C(Cc1cccs1)Nc1nc(-c2ccc(F)cc2F)cs1 do in these assays?
PLC-gamma1 inh: 12.6; UHRF1 MBD2 ctr: inactive; LEDGF integ inh: inactive; PLCb3 inh: inactive; MBD2 inh: inactive; PLCg1 ctr: inactive; PLCbeta3 conf: inactive

How did CC(C)C[C@@H]1COc2cc(F)ccc2S(=O)(=O)N1C do in these assays?
PLC-gamma1 inh: inactive; UHRF1 MBD2 ctr: inactive; LEDGF integ inh: inactive; PLCb3 inh: inactive; MBD2 inh: inactive

What do the screens show for `Clc1ccc(OCCOCCN2CCCCC2)c(Br)c1`?
PLC-gamma1 inh: 11; UHRF1 MBD2 ctr: inactive; LEDGF integ inh: inactive; PLCb3 inh: inactive; MBD2 inh: inactive; PLCg1 ctr: inactive; PLCbeta3 conf: inactive

What do the screens show for `O=C(c1ccc(Cl)cc1)N1CCCOC1`?
PLC-gamma1 inh: 16; UHRF1 MBD2 ctr: inactive; LEDGF integ inh: inactive; PLCb3 inh: 13; MBD2 inh: inactive; PLCg1 ctr: inactive; PLCbeta3 conf: inactive

Results for CCc1cccc(NC(=S)Nc2ccc(CN3CCOCC3)cc2)c1 ?
PLC-gamma1 inh: 9.8; UHRF1 MBD2 ctr: inactive; LEDGF integ inh: inactive; PLCb3 inh: inactive; MBD2 inh: inactive; PLCg1 ctr: inactive; PLCbeta3 conf: inactive

What do the screens show for `Cc1ccccc1N1CCN(S(=O)(=O)c2ccc3c(c2)oc(=O)n3C)CC1`?
PLC-gamma1 inh: inactive; UHRF1 MBD2 ctr: inactive; LEDGF integ inh: inactive; PLCb3 inh: inactive; MBD2 inh: inactive

What do the screens show for `COc1ccccc1CNC(=O)N1CCN(Cc2nc3ccccc3c(=O)[nH]2)CC1`?
PLC-gamma1 inh: inactive; UHRF1 MBD2 ctr: inactive; LEDGF integ inh: inactive; PLCb3 inh: inactive; MBD2 inh: inactive

Results for COC(=O)[C@@H](NC(=O)Nc1ccc2c(c1)OCCO2)C(C)C ?
PLC-gamma1 inh: 10; UHRF1 MBD2 ctr: inactive; LEDGF integ inh: inactive; PLCb3 inh: inactive; MBD2 inh: inactive; PLCg1 ctr: inactive; PLCbeta3 conf: inactive

How did CN(CCOC(=O)CSc1ccccc1)C1CN(Cc2cn(Cc3ccccc3F)nn2)S(=O)(=O)C1 (centres undefined) do in these assays?
PLC-gamma1 inh: inactive; UHRF1 MBD2 ctr: inactive; LEDGF integ inh: inactive; PLCb3 inh: inactive; MBD2 inh: inactive

How did COc1cc(C(=O)Nc2cccc(-c3nc4ccccc4o3)c2C)cc(OC)c1OC do in these assays?
PLC-gamma1 inh: 14; UHRF1 MBD2 ctr: inactive; LEDGF integ inh: inactive; PLCb3 inh: inactive; MBD2 inh: inactive; PLCg1 ctr: inactive; PLCbeta3 conf: inactive

Results for CN(Cc1ccccc1)S(=O)(=O)c1cccc(C(=O)OCc2ccccc2)c1 ?
PLC-gamma1 inh: inactive; UHRF1 MBD2 ctr: inactive; LEDGF integ inh: inactive; PLCb3 inh: inactive; MBD2 inh: inactive

Results for C[C@H](NC(=O)[C@@H]1CSC2c3ccccc3C(=O)N21)C(=O)NCCc1ccc(F)cc1 (some centres undefined) ?
PLC-gamma1 inh: 12; UHRF1 MBD2 ctr: inactive; LEDGF integ inh: inactive; PLCb3 inh: inactive; MBD2 inh: inactive; PLCg1 ctr: inactive; PLCbeta3 conf: inactive

What do the screens show for `Cc1ccsc1/C=N/NC(=O)c1nnn(-c2nonc2N)c1C`?
PLC-gamma1 inh: inactive; UHRF1 MBD2 ctr: inactive; LEDGF integ inh: inactive; PLCb3 inh: inactive; MBD2 inh: inactive

What do the screens show for `C=CCn1c(SCC(=O)c2[nH]c(C)c(C(=O)OCC)c2C)nc2scc(-c3ccc(OC)c(OC)c3)c2c1=O`?
PLC-gamma1 inh: inactive; UHRF1 MBD2 ctr: inactive; LEDGF integ inh: inactive; PLCb3 inh: 10.6; MBD2 inh: inactive; PLCg1 ctr: inactive; PLCbeta3 conf: inactive

Results for COc1cccc(/C=N\N2CCN(c3ccc(C)cc3)CC2)c1O ?
PLC-gamma1 inh: inactive; UHRF1 MBD2 ctr: inactive; LEDGF integ inh: inactive; PLCb3 inh: inactive; MBD2 inh: inactive

How did COC(=O)c1ccc(NCN2C(=O)C3C4CCC(C4)C3C2=O)cc1 (centres undefined) do in these assays?
PLC-gamma1 inh: inactive; UHRF1 MBD2 ctr: inactive; LEDGF integ inh: inactive; PLCb3 inh: inactive; MBD2 inh: inactive

What do the screens show for `O=C(COC(=O)/C=C/c1ccccc1[N+](=O)[O-])Nc1ccc(OC(F)F)cc1`?
PLC-gamma1 inh: 11; UHRF1 MBD2 ctr: inactive; LEDGF integ inh: inactive; PLCb3 inh: inactive; MBD2 inh: inactive; PLCg1 ctr: inactive; PLCbeta3 conf: inactive

Results for CC1(C)Cc2nc(Cl)c(C(N)=O)cc2CO1 ?
PLC-gamma1 inh: 10; UHRF1 MBD2 ctr: inactive; LEDGF integ inh: inactive; PLCb3 inh: inactive; MBD2 inh: inactive; PLCg1 ctr: inactive; PLCbeta3 conf: inactive

How did O=C1NC[C@@H](CCCCN2CCN(CC3CCCCC3)C(=O)C2=O)N(Cc2ccccc2)C1=O do in these assays?
PLC-gamma1 inh: inactive; UHRF1 MBD2 ctr: inactive; LEDGF integ inh: inactive; PLCb3 inh: inactive; MBD2 inh: inactive

Results for CCOC(=O)[C@@]12CN(C(=O)OC(C)(C)C)CC=C1N(Cc1ccc(OC)cc1)C(=O)[C@H]2CC(=O)NCc1cccs1 ?
PLC-gamma1 inh: inactive; UHRF1 MBD2 ctr: inactive; LEDGF integ inh: inactive; PLCb3 inh: inactive; MBD2 inh: inactive

Results for CCOC(=O)c1sc2nc[nH]c(=O)c2c1C ?
PLC-gamma1 inh: inactive; UHRF1 MBD2 ctr: inactive; LEDGF integ inh: inactive; PLCb3 inh: inactive; MBD2 inh: inactive

How did NC(=O)C1CCCN(C(=O)c2ccc(Cl)cc2)C1 (centres undefined) do in these assays?
PLC-gamma1 inh: inactive; UHRF1 MBD2 ctr: inactive; LEDGF integ inh: inactive; PLCb3 inh: inactive; MBD2 inh: inactive

How did CC1CCCCC1N(C(=O)c1cc(C2CC2)on1)C1CCCCCC1 (centres undefined) do in these assays?
PLC-gamma1 inh: inactive; UHRF1 MBD2 ctr: inactive; LEDGF integ inh: inactive; PLCb3 inh: inactive; MBD2 inh: inactive

How did Cc1cc(-n2c(C)cc(C(=O)CSc3nnc4sc5ccccc5n34)c2C)no1 do in these assays?
PLC-gamma1 inh: inactive; UHRF1 MBD2 ctr: inactive; LEDGF integ inh: inactive; PLCb3 inh: 11; MBD2 inh: inactive; PLCg1 ctr: inactive; PLCbeta3 conf: inactive

How did CCC[C@H]1[C@@H](NC(=O)C2CCCCC2)CC[C@@]23CCCN2C(=O)CCC[C@@H]13 do in these assays?
PLC-gamma1 inh: inactive; UHRF1 MBD2 ctr: inactive; LEDGF integ inh: inactive; PLCb3 inh: inactive; MBD2 inh: inactive

How did Cc1ccc(/C=N\NC(=O)Cn2c(C)nc3ccccc32)o1 do in these assays?
PLC-gamma1 inh: 9.8; UHRF1 MBD2 ctr: inactive; LEDGF integ inh: inactive; PLCb3 inh: inactive; MBD2 inh: inactive; PLCg1 ctr: inactive; PLCbeta3 conf: inactive
